Results published in PubChem BioAssay (Tox21).
Inconclusive results are not listed. A number with no mark means an inactive call. Calls of active or inactive are those of the source. The call rests on the fitted dose curve; in most records, active means well fitted inhibition curve with a large enough effect in the repeat runs; inconclusive means weak or mixed curves; inactive means no such curve, though single readings can be large or run the other way.

molecular target: Cytochrome P450 2D6 (Homo sapiens) (UniProt P10635); assay: Cytochrome P450 Family 2 Subfamily D Member 6 (CYP2D6) small molecule antagonists: luciferase reporter qHTS assay (AID 1671196); conditions: P450-Glo CYP2D6 enzyme assay, luciferin luminescence, 1 h; series mostly up to 115 µM; activity change, negative = inhibition: at the top concentration
Sequence (P10635 whole entry, looked up): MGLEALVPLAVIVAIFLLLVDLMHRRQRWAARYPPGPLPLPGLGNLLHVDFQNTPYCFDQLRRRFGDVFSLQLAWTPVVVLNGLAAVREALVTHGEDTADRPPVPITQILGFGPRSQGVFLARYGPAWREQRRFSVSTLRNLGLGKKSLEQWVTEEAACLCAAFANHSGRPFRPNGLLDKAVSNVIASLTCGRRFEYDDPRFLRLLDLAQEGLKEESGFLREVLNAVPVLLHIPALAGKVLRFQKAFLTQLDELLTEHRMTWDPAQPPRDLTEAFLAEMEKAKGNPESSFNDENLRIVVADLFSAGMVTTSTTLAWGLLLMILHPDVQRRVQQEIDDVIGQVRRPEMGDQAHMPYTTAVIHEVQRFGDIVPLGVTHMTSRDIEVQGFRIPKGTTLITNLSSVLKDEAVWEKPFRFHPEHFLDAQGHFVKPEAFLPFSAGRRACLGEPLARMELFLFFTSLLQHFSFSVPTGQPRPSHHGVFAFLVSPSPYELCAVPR
Summary of the method: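 Enzyme and proluciferin substrate were first combined with test chemical for 10 min at room temperature. Adding NADPH regeneration solution started a 1 h reaction, stopped with luciferin detection reagent and read by luminescence 20 min later.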
Further: nearly all actives have a fitted effect of over 50% in size.
On the % scale 0 is the no-effect control and ±100 the full control effect; potency means the concentration at half of the fitted maximal effect.

Compound	Potency	activity change, negative = inhibition
CC1(CO)CN(c2ccccc2)NC1=O (stereo not drawn)	28.3 µM (active)	
N#Cc1ccc(C(=O)O)cc1	28.3 µM (active)	
COc1ccc(C2CNC(=O)C2)cc1OC1CCCC1 (stereo not drawn)		-7.29% [at 53 µM]
CC(=O)c1sc(C)nc1C		-6.89%
C=Cc1ccccn1		-11.8%
O=C1c2ccccc2C(=O)C1c1ccccc1		-0.562% [at 53 µM]
CCC(CC)CO		-2.48%
CCCCCCCCC(=O)Cl		-21.2%
O=C(O)Cc1cn(-c2ccccc2)nc1-c1ccc(Cl)cc1		-3.2% [at 53 µM]
CCCCNC1CC(C)(C)NC(C)(C)C1	28.3 µM (active)	
O=C(O)Cc1ccc(Cl)cc1Cl	31.7 µM (active)	
C[C@H](CCC(=O)O)[C@H]1CC[C@H]2[C@@H]3C(=O)C[C@@H]4CC(=O)CC[C@]4(C)[C@H]3CC(=O)[C@]12C		-0.523% [at 53 µM]
CC(COC(C)(C)C)OCCCO (stereo not drawn)	63.3 µM (active)	
CCOc1cc([N+](=O)[O-])c(OCC)cc1N1CCOCC1		1.99%
CCCCCOC(=O)CCC		-15%
OCCCCC(O)CO (stereo not drawn)		2.36%
CC(C)=CCOC(=O)c1ccccc1		1.04%
CC(=O)Nc1ccc(S(=O)(=O)Cl)cc1		-24.9%
c1ccc2nccnc2c1		-12.6%

Compound	Potency	activity change, negative = inhibition
CC(C)CCCCOC(=O)c1ccccc1C(=O)OCCCCC(C)C		-16%
C[C@@H](O)[C@H]1C(=O)N2C(C(=O)O)=C(SCCN=CN)C[C@H]12		-14.3% [at 53 µM]
C[C@@H](Oc1ccc(CNC(=O)c2cccnc2Oc2ccc3c(c2)OCO3)c(F)c1)C(=O)O		-17.5%
COc1ccc2c(c1OC)C(=O)O[C@@H]2[C@H]1c2c(cc3c(c2OC)OCO3)CCN1C	11 µM (active)	
CO[C@@H]1[C@@H](OC(N)=O)[C@@H](O)[C@H](Oc2ccc3c(O)c(NC(=O)c4ccc(O)c(CC=C(C)C)c4)c(=O)oc3c2C)OC1(C)C		-8.33% [at 53 µM]
C=COCCOCCOCCOC=C		-3.64%
C=C(C)C(=O)OCc1ccccc1		-11.1%
CC1=CCC(C(C)C)=CC1		2.94%
Cc1ccc2c(c1)OCC(=O)CO2	35.6 µM (active)	
CCC(C=O)CC		-0.771%
FC(F)(F)c1ccccc1-n1ccnc1	2.19 µM (active)	
CC(=O)N[C@@H](CCC(=O)O)C(=O)O		-19.8% [at 53 µM]
O=C(OCC(O)CO)c1ccccc1Nc1ccnc2c(C(F)(F)F)cccc12 (stereo not drawn)	30.9 µM (active)	
CC(C)(C)c1cc(CCC(=O)NN)cc(C(C)(C)C)c1O	35.6 µM (active)	
O=S(O)(O)=S		-0.0268% [at 10.5 µM]
CCCC(=O)C(C)=O		0.676%
Nc1ccc2cc(S(=O)(=O)O)cc(O)c2c1	44.5 µM (active)	
CN(C)C(=O)CNC(=O)Cc1ccccc1		-6.49% [at 53 µM]

molecular target: Cytochrome P450 2C9 (Homo sapiens) (UniProt P11712); assay: Cytochrome P450 Family 2 Subfamily C Member 9 (CYP2C9) small molecule antagonists: luciferase reporter qHTS assay (AID 1671198); conditions: P450-Glo CYP2C9 enzyme assay, luciferin luminescence; series mostly up to 115 µM; activity change, negative = inhibition: at the top concentration
Sequence (P11712 whole entry, looked up): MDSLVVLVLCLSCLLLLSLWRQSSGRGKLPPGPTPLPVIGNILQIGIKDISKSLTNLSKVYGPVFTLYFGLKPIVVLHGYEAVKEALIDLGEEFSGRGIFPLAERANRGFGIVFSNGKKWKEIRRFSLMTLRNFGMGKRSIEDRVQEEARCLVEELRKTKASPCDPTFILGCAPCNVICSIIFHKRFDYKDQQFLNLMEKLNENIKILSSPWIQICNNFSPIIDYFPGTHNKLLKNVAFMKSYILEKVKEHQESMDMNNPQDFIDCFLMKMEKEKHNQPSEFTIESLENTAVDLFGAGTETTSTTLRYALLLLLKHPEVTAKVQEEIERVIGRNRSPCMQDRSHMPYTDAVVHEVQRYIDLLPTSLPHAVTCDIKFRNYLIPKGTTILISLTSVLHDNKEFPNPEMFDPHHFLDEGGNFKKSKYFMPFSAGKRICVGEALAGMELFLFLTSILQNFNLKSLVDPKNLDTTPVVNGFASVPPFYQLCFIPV
Summary of the method: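 Enzyme-substrate mix preincubated with compound 10 min at room temperature; reaction started with NADPH regeneration solution, 1 h 37C. Luminescent luciferin product read after 20 min detection reagent.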

Compound	Potency	activity change, negative = inhibition
CC1(CO)CN(c2ccccc2)NC1=O (stereo not drawn)	25.2 µM (active)	
N#Cc1ccc(C(=O)O)cc1		-9.45%
COc1ccc(C2CNC(=O)C2)cc1OC1CCCC1 (stereo not drawn)		-17.7% [at 53 µM]
CC(=O)c1sc(C)nc1C		-11.1%
C=Cc1ccccn1		2.54%
O=C1c2ccccc2C(=O)C1c1ccccc1		-0.0288% [at 53 µM]
CCC(CC)CO		-5.6%
O=C(O)Cc1cn(-c2ccccc2)nc1-c1ccc(Cl)cc1	5.49 µM (active)	
O=C(O)Cc1ccc(Cl)cc1Cl		-14.2%
C[C@H](CCC(=O)O)[C@H]1CC[C@H]2[C@@H]3C(=O)C[C@@H]4CC(=O)CC[C@]4(C)[C@H]3CC(=O)[C@]12C		0.694% [at 53 µM]
CC(COC(C)(C)C)OCCCO (stereo not drawn)		-4.79%
CCOc1cc([N+](=O)[O-])c(OCC)cc1N1CCOCC1	7.96 µM (active)	
CCCCCOC(=O)CCC		1.74%
OCCCCC(O)CO (stereo not drawn)	67.2 µM (active)	
CC(C)=CCOC(=O)c1ccccc1		-14.1%
CC(=O)Nc1ccc(S(=O)(=O)Cl)cc1		-5.16%
c1ccc2nccnc2c1		-18.6%
COc1ccc2c(c1OC)C(=O)O[C@@H]2[C@H]1c2c(cc3c(c2OC)OCO3)CCN1C	0.871 µM (active)	
CO[C@@H]1[C@@H](OC(N)=O)[C@@H](O)[C@H](Oc2ccc3c(O)c(NC(=O)c4ccc(O)c(CC=C(C)C)c4)c(=O)oc3c2C)OC1(C)C	11 µM (active)	
C=C(C)C(=O)OCc1ccccc1		-9.62%
CC1=CCC(C(C)C)=CC1		-6.3%
Cc1ccc2c(c1)OCC(=O)CO2		-18.7%
CCC(C=O)CC		-2.47%
O=C(OCC(O)CO)c1ccccc1Nc1ccnc2c(C(F)(F)F)cccc12 (stereo not drawn)	9.77 µM (active)	
CC(C)(C)c1cc(CCC(=O)NN)cc(C(C)(C)C)c1O	5.03 µM (active)	
O=S(O)(O)=S		-6.3% [at 10.5 µM]
Nc1ccc2cc(S(=O)(=O)O)cc(O)c2c1	35.4 µM (active)	
CN(C)C(=O)CNC(=O)Cc1ccccc1		0.657% [at 53 µM]

molecular target: Cytochrome P450 1A2 (Homo sapiens) (UniProt P05177); assay: Cytochrome P450 Family 1 Subfamily A Member 2 (CYP1A2) small molecule antagonists: luciferase reporter qHTS assay (AID 1671199); conditions: P450-Glo CYP1A2 enzyme, luciferin luminescence, 1 h; series mostly up to 53 µM; activity change, negative = inhibition: at the top concentration
Sequence (P05177 whole entry, looked up): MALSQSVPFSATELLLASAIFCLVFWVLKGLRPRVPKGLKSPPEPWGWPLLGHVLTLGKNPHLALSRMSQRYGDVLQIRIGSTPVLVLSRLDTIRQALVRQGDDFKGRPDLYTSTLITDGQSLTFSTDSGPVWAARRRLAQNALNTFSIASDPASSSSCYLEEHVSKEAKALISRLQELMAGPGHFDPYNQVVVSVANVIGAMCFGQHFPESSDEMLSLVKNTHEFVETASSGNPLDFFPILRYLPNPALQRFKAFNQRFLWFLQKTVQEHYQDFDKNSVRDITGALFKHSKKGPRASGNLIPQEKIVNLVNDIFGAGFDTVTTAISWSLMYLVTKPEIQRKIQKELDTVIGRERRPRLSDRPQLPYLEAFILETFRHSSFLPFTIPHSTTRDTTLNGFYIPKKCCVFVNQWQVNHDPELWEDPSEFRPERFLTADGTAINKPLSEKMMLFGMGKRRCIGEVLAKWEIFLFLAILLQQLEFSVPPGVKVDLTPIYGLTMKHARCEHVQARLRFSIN
Summary of the method: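 Compounds were incubated with CYP1A2 and a luminogenic proluciferin substrate for 10 min at room temperature before the reaction was started with NADPH regeneration solution. After 1 h, detection reagent was added and light output, proportional to CYP activity, was recorded.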

Compound	activity change, negative = inhibition	Potency
CC(=O)c1sc(C)nc1C	-13.3% [at 115 µM]	
C=Cc1ccccn1	-0.279% [at 115 µM]	
O=C1c2ccccc2C(=O)C1c1ccccc1	8.4%	
CCCCCCCCC(=O)Cl		64 µM (active)
CCCCNC1CC(C)(C)NC(C)(C)C1	-16% [at 115 µM]	
C[C@H](CCC(=O)O)[C@H]1CC[C@H]2[C@@H]3C(=O)C[C@@H]4CC(=O)CC[C@]4(C)[C@H]3CC(=O)[C@]12C	11.7%	
CC(COC(C)(C)C)OCCCO (stereo not drawn)	-15.5% [at 115 µM]	
CCOc1cc([N+](=O)[O-])c(OCC)cc1N1CCOCC1		1.78 µM (active)
CCCCCOC(=O)CCC	-16.5% [at 115 µM]	
OCCCCC(O)CO (stereo not drawn)	-13.9% [at 115 µM]	
CC(C)CCCCOC(=O)c1ccccc1C(=O)OCCCCC(C)C		17.9 µM (active)
C[C@@H](O)[C@H]1C(=O)N2C(C(=O)O)=C(SCCN=CN)C[C@H]12	-11.8%	
C[C@@H](Oc1ccc(CNC(=O)c2cccnc2Oc2ccc3c(c2)OCO3)c(F)c1)C(=O)O	-24.5% [at 115 µM]	
CO[C@@H]1[C@@H](OC(N)=O)[C@@H](O)[C@H](Oc2ccc3c(O)c(NC(=O)c4ccc(O)c(CC=C(C)C)c4)c(=O)oc3c2C)OC1(C)C	-28.2%	
C=COCCOCCOCCOC=C		35.6 µM (active)
CC1=CCC(C(C)C)=CC1	-7.04% [at 115 µM]	
FC(F)(F)c1ccccc1-n1ccnc1		5.49 µM (active)
CC(=O)N[C@@H](CCC(=O)O)C(=O)O	12.9%	
O=C(OCC(O)CO)c1ccccc1Nc1ccnc2c(C(F)(F)F)cccc12 (stereo not drawn)		2.88 µM (active)
CC(C)(C)c1cc(CCC(=O)NN)cc(C(C)(C)C)c1O		8.94 µM (active)
O=S(O)(O)=S	-12.3% [at 10.5 µM]	
CCCC(=O)C(C)=O	-17.4% [at 115 µM]	
CN(C)C(=O)CNC(=O)Cc1ccccc1	13.3%	
